MsrA act = activates bovine MsrA enzyme; purified bovine MsrA, absorbance read-out; hit rate 0.3% among 360,000; activation, % at 10.6 µM; in the data active = activation above about 7.5%;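 also: 0% = vehicle and 100% = reference activator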
SMARCA2 activ = SMARCA2 function activation, primary screen | MG213 cells, MMTV-luciferase reporter, dexamethasone, overnight | activation, % at 9.1 µM | hit rate 1% among 370,000 | AID 652017; in the data active = activation above about 7.8%;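 also: 0% = vehicle wells and 100% = reference activator wells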
proKLK7 act = activators of human kallikrein-7 zymogen; activation, % at 7 µM; hit rate 0.9% among 370,000; purified proKLK7, EDANS-DABCYL substrate fluorescence; 100% is mature enzyme control, 0% vehicle;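 active = activation above the mean of all tested compounds plus 3 SD, computed per campaign excluding outliers beyond control limits, cut at about 13% in these data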
Target sequence (P49862 whole entry, looked up): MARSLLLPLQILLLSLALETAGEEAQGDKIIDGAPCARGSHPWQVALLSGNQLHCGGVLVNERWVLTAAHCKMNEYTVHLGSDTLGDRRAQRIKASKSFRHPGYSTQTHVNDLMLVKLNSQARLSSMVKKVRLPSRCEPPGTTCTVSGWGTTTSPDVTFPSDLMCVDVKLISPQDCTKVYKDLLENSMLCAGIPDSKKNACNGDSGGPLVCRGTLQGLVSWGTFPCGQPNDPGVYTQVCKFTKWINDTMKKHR
MsrA inh = inhibits bovine methionine sulfoxide reductase A; inhibition, % at 15.5 µM; hit rate 0.75% among 360,000; purified bovine MsrA, absorbance read-out; in the data active = inhibition above about 4.5%;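 also: 0% = vehicle wells with enzyme and 100% = reference inhibitor wells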
* marks the source's active call; other numbers are inactive results; nt = no result shown. Compounds with a hit are over-represented: about 2.8% of the library has one in this group of screens.

SMILES | MsrA act | SMARCA2 activ | proKLK7 act | MsrA inh
COc1cccc(NC(=O)C2(C)CCN2C(=O)CC2CC2)c1 (configuration not stated) | -1 | 2 | 0 | 0
CN(C)c1ccc(N=Nc2nc3ccccc3n2C)cc1 | 0 | -11 | 0 | 0
CCOc1ccccc1N1C(=O)CC(N(O)c2ccccc2)C1=O (configuration not stated) | -2 | -1 | 67* | 0
COc1nc(OC)nc(N2CCC(C(=O)N(C)Cc3ccco3)CC2)n1 | nt | -6 | 1 | nt
COc1cc(/C=N/NC(=O)c2ccc(CN3c4cccc5cccc(c45)S3(=O)=O)cc2)cc(OC)c1O | -11 | -2 | -7 | 4.6*
Cc1cccc(NC(=O)c2cccnc2)c1 | -3 | 7.8* | 0 | 0
Cc1nn(-c2ccccc2)c(Cl)c1/C=N/Nc1nc2ccccc2[nH]1 | -1 | 7.9* | 0 | 1
O=C1NC(=O)C(=CC=Cc2ccccc2)S1 | -7 | -1 | 0 | 4.6*
Nc1ncnc2c1ncn2[C@@H]1O[C@H](C(=O)N[C@H]2c3ccccc3C[C@H]2OC=O)[C@@H](O)[C@H]1O | -1 | -2 | 0 | -2
COc1ccc(-c2ccc(CCC(=O)O)n2CC(=O)Nc2cccc(OC)c2)cc1 | -2 | -1 | -1 | 4.7*
O=C(O)COn1c(-c2ccccc2)nc2ccc([N+](=O)[O-])cc21 | -1 | 7.8* | 0 | 4
COc1cccc(NC(=O)COc2ccccc2)c1 | -6 | 7.8* | 0 | 0
Cc1nc(C(=O)NCCO)cc2c1[nH]c1ccccc12 | -5 | 4 | 8 | 1
CC1CCCN(Cc2c(O)ccc3c4c(c(=O)oc23)CCCC4)C1 (configuration not stated) | -5 | -2 | 101* | 2
Cc1cc(C)n(-c2ccc(-n3ccnc3)nn2)n1 | -1 | 1 | 0 | -1
Cc1cccc(C)c1OCC(=O)Nc1cccc(C(=O)O)c1 | -4 | 7.9* | 0 | 1
CN(C)c1nc(=NCc2cccs2)ss1 | 2 | 13* | 0 | 2
COc1ccccc1-c1c(C(F)(F)F)oc2c(CN(C)C)c(O)ccc2c1=O | -1 | 1 | 7 | 2
Cc1ccc(OC[C@@H](O)CN2CCC(C(O)(c3ccccc3)c3ccccc3)CC2)cc1 | nt | -5 | 0 | nt
O=c1c2ccccc2sn1-c1nccs1 | 17* | -3 | -1 | 1
Cc1cc2nc(N)sc2cc1[N+](=O)[O-] | -2 | 0 | -1 | 5.2*
COc1ccc(/C=N/NC(=O)c2ccn[nH]2)cc1COc1ccc([N+](=O)[O-])c(C)c1 | -1 | 1 | 0 | 2
Cc1ccccc1S(=O)(=O)Cc1ccc(C(=O)NC(C)c2ccc3c(c2)OCCO3)o1 (configuration not stated) | -3 | 2 | 0 | 0
CCOC(=O)c1nn(-c2ccc3c(c2)OCO3)cc1O | 3 | 5 | 32* | 5.9*
Cc1ccc(-c2cc(C(=O)N/N=C/C=C/c3ccccc3)n[nH]2)s1 | -7 | 1 | -2 | 4.6*
SMILES | MsrA act | SMARCA2 activ | proKLK7 act | MsrA inh
COc1ccc([C@H]2OC(=O)C[C@H]2C(=O)N2CCN(C(=O)C3CCCO3)CC2)cc1OC (some centres not stated) | nt | -6 | -1 | nt
O=C(CNc1cccc2ccccc12)N/N=C/C=C/c1ccco1 | -5 | 1 | 9 | 4.6*
O=C(/C=C/c1ccco1)Nc1nnc(-c2ccco2)s1 | -10 | 3 | 2 | 1
CCN(C(=O)CN1C(=O)S/C(=C\C=C\c2ccccc2)C1=O)C1CCS(=O)(=O)C1 (configuration not stated) | -6 | 1 | 1 | 4.6*
CCOC(=O)CCc1c(C)c2ccc(O)cc2oc1=O | -3 | -4 | 45* | 1
O=C(CSc1ccccc1)N1CCC(Oc2cccnc2)CC1 | nt | 0 | 0 | nt
CCOC(=O)C1(C)CCCN1C(=O)c1cccs1 (configuration not stated) | -7 | -5 | 0 | 0
CCCN(CC1CC1)c1nc(C)nc2c1nnn2Cc1ccccc1 | nt | -1 | 0 | nt
O=C(Sc1n[nH]c(=O)[nH]c1=O)c1ccccc1 | 10* | -1 | 0 | 1
O=C(CSC1=NCCS1)Nc1nc2c(s1)CCCC2 | -10 | 7.9* | 1 | 0
COC(=O)C1=C(C)N(C)C(=NCc2ccc(OC)cc2)NC1c1ccc(F)cc1 (configuration not stated) | nt | -1 | 0 | 1
Cc1nn(-c2ccccc2)c(C)c1C(=O)NCCc1ccccc1 | -7 | 8.0* | 0 | 0

Assay outcomes from PubChem BioAssay.
